{
  "source": "the supplement of paper PMC10338343",
  "tested_on": "MILI (PIWIL2) piRISC loaded with L1MC piRNA (26 nt)",
  "assay": "pre-steady-state target cleavage rate (min^-1); guide: L1MC piRNA 5'p-UAACUAAAUACUAUGCAAGCUGUAGG; MIWI and MILI are mouse PIWI proteins and EfPiwi is from a freshwater sponge; tags in brackets are library labels; higher = faster piRNA-guided slicing of the target",
  "summary_of_the_method": "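Cleave-'n-Seq used a transcribed, DNA-blocked target RNA library at 0.1 nM and active affinity-purified piRISC with one synthetic guide at 1 nM, with or without 500 nM GTSF1 partner protein, in HEPES–potassium acetate buffer at 33 °C for 0–8 or 0–960 min. Uncleaved targets were sequenced and normalised to depth and to weakly complementary targets, and three trials were pooled with k3 capped at 0.0001 min^-1. The pre-steady-state cleavage rate was estimated by a burst-and-steady-state fit.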",
  "key": {"[1]": {"details": "auxiliary factor: 500 nM mouse GTSF1"}, "[2]": {"details": "auxiliary factor: none (no GTSF1)"}},
  "note": "± gives the standard deviation.",
  "data": [
    {"sequence": "UCCUGGAACAUGCUUGCAUAGUAUUUAGUUA", "values": [
      {"measurement": "pre-steady-state target cleavage rate", "setting": "[1]", "result": "0.184 ± 0.011"},
      {"measurement": "pre-steady-state target cleavage rate", "setting": "[2]", "result": "0.00694 ± 0.0023"}
    ]},
    {"sequence": "UCCUCGUACAGCUUGCAUACUAUUUAGUUA", "values": [
      {"measurement": "pre-steady-state target cleavage rate", "setting": "[1]", "result": "0.0786 ± 0.011"},
      {"measurement": "pre-steady-state target cleavage rate", "setting": "[2]", "result": "0.00274 ± 0.0022"}
    ]},
    {"sequence": "UCCUGGAUGUCGUUGCAUAGUAUUUAAGUUA", "values": [
      {"measurement": "pre-steady-state target cleavage rate", "setting": "[1]", "result": "0.191 ± 0.032"},
      {"measurement": "pre-steady-state target cleavage rate", "setting": "[2]", "result": "0.00676 ± 0.0028"}
    ]},
    {"sequence": "UCCUGGAUGUCCUUGCAUCGUAUUUAGUUA", "values": [
      {"measurement": "pre-steady-state target cleavage rate", "setting": "[1]", "result": "0.0423 ± 0.015"},
      {"measurement": "pre-steady-state target cleavage rate", "setting": "[2]", "result": "0.00482 ± 0.0021"}
    ]},
    {"sequence": "UCCUGGAUGUCGUUGCAUAGUAUAUUAGUUA", "values": [
      {"measurement": "pre-steady-state target cleavage rate", "setting": "[1]", "result": "0.121 ± 0.023"},
      {"measurement": "pre-steady-state target cleavage rate", "setting": "[2]", "result": "0.00754 ± 0.0028"}
    ]},
    {"sequence": "UCCUGGAUGAGCUUGCAUAGUAUUGUAGUUA", "values": [
      {"measurement": "pre-steady-state target cleavage rate", "setting": "[1]", "result": "0.0782 ± 0.024"},
      {"measurement": "pre-steady-state target cleavage rate", "setting": "[2]", "result": "0.00469 ± 0.003"}
    ]},
    {"sequence": "UCCUGCUACAGCUUGCAUAGAUAUUUAGUUA", "values": [
      {"measurement": "pre-steady-state target cleavage rate", "setting": "[1]", "result": "0.0121 ± 0.005"},
      {"measurement": "pre-steady-state target cleavage rate", "setting": "[2]", "result": "0.00419 ± 0.0019"}
    ]},
    {"sequence": "UCCUGGAUGUGCUAGGAUAGUAUUUAGUUA", "values": [
      {"measurement": "pre-steady-state target cleavage rate", "setting": "[1]", "result": "0.103 ± 0.014"},
      {"measurement": "pre-steady-state target cleavage rate", "setting": "[2]", "result": "0.00564 ± 0.0022"}
    ]},
    {"sequence": "UCCUGGAUGAGCAUGCAUACUAUUUAGUUA", "values": [
      {"measurement": "pre-steady-state target cleavage rate", "setting": "[1]", "result": "0.0556 ± 0.011"},
      {"measurement": "pre-steady-state target cleavage rate", "setting": "[2]", "result": "0.00656 ± 0.0024"}
    ]},
    {"sequence": "UCCUGGUACUGCUUGCAUAGUAUUUUGUUA", "values": [
      {"measurement": "pre-steady-state target cleavage rate", "setting": "[1]", "result": "0.0539 ± 0.019"},
      {"measurement": "pre-steady-state target cleavage rate", "setting": "[2]", "result": "0.00457 ± 0.0034"}
    ]},
    {"sequence": "UCCUGGAUGUGCUUGGAAAGUAUUUAGUUA", "values": [
      {"measurement": "pre-steady-state target cleavage rate", "setting": "[1]", "result": "0.0377 ± 0.0067"},
      {"measurement": "pre-steady-state target cleavage rate", "setting": "[2]", "result": "0.00729 ± 0.002"}
    ]},
    {"sequence": "UCCUCCUACAGCUUGCAUAGUAUUAAGUUA", "values": [
      {"measurement": "pre-steady-state target cleavage rate", "setting": "[1]", "result": "0.178 ± 0.026"},
      {"measurement": "pre-steady-state target cleavage rate", "setting": "[2]", "result": "0.00415 ± 0.0024"}
    ]},
    {"sequence": "UCCUGGAUGUGCUUGGAUAGUAUUUAGUUA", "values": [
      {"measurement": "pre-steady-state target cleavage rate", "setting": "[1]", "result": "0.115 ± 0.013"},
      {"measurement": "pre-steady-state target cleavage rate", "setting": "[2]", "result": "0.00702 ± 0.0024"}
    ]},
    {"sequence": "UCCUGGAUCAGCUUGCUUAGUAUUUACUUA", "values": [
      {"measurement": "pre-steady-state target cleavage rate", "setting": "[1]", "result": "0.203 ± 0.025"},
      {"measurement": "pre-steady-state target cleavage rate", "setting": "[2]", "result": "0.00642 ± 0.0022"}
    ]},
    {"sequence": "UCCUGGAUCAGCUAGCAUUGUAUUUAGUUA", "values": [
      {"measurement": "pre-steady-state target cleavage rate", "setting": "[1]", "result": "0.107 ± 0.014"},
      {"measurement": "pre-steady-state target cleavage rate", "setting": "[2]", "result": "0.00287 ± 0.0024"}
    ]},
    {"sequence": "UCCUGGAACAGGUUGGAUAGUAUUUAGUUA", "values": [
      {"measurement": "pre-steady-state target cleavage rate", "setting": "[1]", "result": "0.164 ± 0.02"},
      {"measurement": "pre-steady-state target cleavage rate", "setting": "[2]", "result": "0.00851 ± 0.0024"}
    ]},
    {"sequence": "UCCUGGAUGUCGAUGCAUAGUAAAUAGUUA", "values": [
      {"measurement": "pre-steady-state target cleavage rate", "setting": "[1]", "result": "0.0191 ± 0.0068"},
      {"measurement": "pre-steady-state target cleavage rate", "setting": "[2]", "result": "0.00231 ± 0.0023"}
    ]},
    {"sequence": "UCCUGGAACAGCUACCAUAGUAUUUAGUAA", "values": [
      {"measurement": "pre-steady-state target cleavage rate", "setting": "[1]", "result": "0.23 ± 0.028"},
      {"measurement": "pre-steady-state target cleavage rate", "setting": "[2]", "result": "0.00298 ± 0.0029"}
    ]},
    {"sequence": "UCCUGGAUGAGGUUGCUUAGUAUUUAGUUA", "values": [
      {"measurement": "pre-steady-state target cleavage rate", "setting": "[1]", "result": "0.12 ± 0.01"},
      {"measurement": "pre-steady-state target cleavage rate", "setting": "[2]", "result": "0.0107 ± 0.0022"}
    ]},
    {"sequence": "UCCUGGAUGUCGAAGCAUAGUAUUUAGUUUA", "values": [
      {"measurement": "pre-steady-state target cleavage rate", "setting": "[1]", "result": "0.0244 ± 0.0042"},
      {"measurement": "pre-steady-state target cleavage rate", "setting": "[2]", "result": "0.00589 ± 0.0023"}
    ]},
    {"sequence": "UCCUGGUACAGCUUGCAUAGUUUUAAGUUA", "values": [
      {"measurement": "pre-steady-state target cleavage rate", "setting": "[1]", "result": "0.0506 ± 0.014"},
      {"measurement": "pre-steady-state target cleavage rate", "setting": "[2]", "result": "0.00428 ± 0.0033"}
    ]},
    {"sequence": "UCCUGGAUCAGCAUGGAUAGUAUUUAGUUA", "values": [
      {"measurement": "pre-steady-state target cleavage rate", "setting": "[1]", "result": "0.19 ± 0.0097"},
      {"measurement": "pre-steady-state target cleavage rate", "setting": "[2]", "result": "0.0106 ± 0.0024"}
    ]},
    {"sequence": "UCCUGGAUGUGCUAGCAUAGAAUUUAGUUA", "values": [
      {"measurement": "pre-steady-state target cleavage rate", "setting": "[1]", "result": "0.0105 ± 0.0042"},
      {"measurement": "pre-steady-state target cleavage rate", "setting": "[2]", "result": "0.00267 ± 0.0022"}
    ]},
    {"sequence": "UCCUGCUACACCUAGCAUAGUAUUUAGUUA", "values": [
      {"measurement": "pre-steady-state target cleavage rate", "setting": "[1]", "result": "0.254 ± 0.021"},
      {"measurement": "pre-steady-state target cleavage rate", "setting": "[2]", "result": "0.00758 ± 0.0022"}
    ]},
    {"sequence": "UCCUCCUACAGCUUGCAUAGUAGUUUAGUUA", "values": [
      {"measurement": "pre-steady-state target cleavage rate", "setting": "[1]", "result": "0.23 ± 0.022"},
      {"measurement": "pre-steady-state target cleavage rate", "setting": "[2]", "result": "0.007 ± 0.0022"}
    ]}
  ]
}
